Screening data: PubChem, National Center for Advancing Translational Sciences (NCATS)
ALOX12 inh: inhibitors of human 12S-lipoxygenase ALOX12; P18054; purified 12hLO, xylenol orange hydroperoxide absorbance; Potency, µM (highest dose often 108 µM), for the others: at the highest dose activity change, negative = inhibition, actives largely listed as inhibitors; hit rate 1.1% among 580,000; AID 1671190; further: potency means the concentration at half of the fitted maximal effect; on the % scale 0 is the no-effect control and ±100 the full control effect
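Hydroperoxide product was detected by ferrous iron/xylenol orange as the 573 to 405 nm absorbance ratio. Arachidonic acid at 40 uM (final) was turned over for 30 min at room temperature by 150 nM human 12hLO, pH 7.0 Hepes buffer, after 15 min compound preincubation.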
POLI inh: DNA polymerase iota (human) inhibition; hit rate 1% among 390,000; Q9UNA4; AID 588590; Potency, µM (titrated, usually from 115 µM), for inactives: at the top dose activity, negative = inhibition, hits mostly inhibitors; Pol iota fluorescent replication assay, 10 min; further: potency means the concentration at half of the fitted maximal effect
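Fluorescent replication assay read twice, at 0 min and 10 min after adding 50 nM (final) substrate. Enzyme (10 nM) and compounds were first incubated 15 min at room temperature; enzyme-free buffer wells were negative controls.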
POLK inh: inhibitors of human DNA polymerase kappa. Q9UBT6. purified Pol kappa, fluorescent DNA synthesis assay, 10 min. Potency, µM (top dose mostly 107 µM), for the others: at the top dose activity, negative = inhibition, usual class: inhibitors. hit rate 0.53% among 400,000. AID 588579; further: potency means the concentration at half of the fitted maximal effect; on the % scale 0 is the no-effect control and ±100 the full control effect
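Kinetic fluorescence screen: compound preincubated 15 min RT with 10 nM enzyme; 50 nM substrate (final) initiates; reads at 0/10 min.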
PI5P4K alpha inh: PI5P4K alpha (human) kinase inhibition; P48426; PI5P4Kalpha enzyme, ADP-Glo luminescence, 60 min; stronger effect = lower value; max response, %; hit rate 1.2% among 330,000; AID 652105; active means max response of -50% or lower; inconclusive means between -30% and -50%; inactive means -30% or higher; further: value at the top dose of about 77 µM; on the % scale 0 is the no-effect control and ±100 the full control effect
Target sequence (P48426 whole entry, looked up): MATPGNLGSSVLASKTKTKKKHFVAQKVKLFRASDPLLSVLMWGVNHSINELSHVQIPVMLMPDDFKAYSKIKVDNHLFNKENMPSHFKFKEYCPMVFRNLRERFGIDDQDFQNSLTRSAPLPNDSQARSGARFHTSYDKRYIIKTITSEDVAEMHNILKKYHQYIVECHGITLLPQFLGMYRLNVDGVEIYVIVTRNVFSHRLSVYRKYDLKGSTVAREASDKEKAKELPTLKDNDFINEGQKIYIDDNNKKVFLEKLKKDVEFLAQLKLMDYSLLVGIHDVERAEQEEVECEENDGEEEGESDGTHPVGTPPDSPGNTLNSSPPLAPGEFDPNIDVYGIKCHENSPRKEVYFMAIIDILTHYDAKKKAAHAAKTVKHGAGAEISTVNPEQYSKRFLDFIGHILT
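Enzyme plus substrate dispensed, test compounds pinned in, then ATP (5 microM final) added. After 60 min at RT, ADP-Glo reagent 1 for 45 min and reagent 2 for 30 min preceded luminescence imaging.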
Pol beta inh: blocks human DNA polymerase beta activity; P06746; Pol beta primer extension/strand displacement, fluorescence kinetic; Potency, µM (highest dose often 114 µM), without a hit: top-dose activity change, negative = inhibition, usual class: inhibitors; hit rate 1.3% among 340,000; further: potency means the concentration at half of the fitted maximal effect; on the % scale 0 is the no-effect control and ±100 the full control effect
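Human Pol beta at 10 nM; strand-displacement substrate 50 nM final. Compound exposure 15 min at room temperature before start, reaction 10 min at room temperature.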
Pol eta inh: inhibitors of human DNA polymerase eta | Potency, µM (doses to about 114 µM), for the others: top-dose activity change, negative = inhibition, usual class: inhibitors | recombinant Pol eta, fluorescent DNA replication assay | hit rate 1.2% among 390,000 | AID 588591 | Q9Y253; further: potency means the concentration at half of the fitted maximal effect; on the % scale 0 is the no-effect control and ±100 the full control effect
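Pol eta at 10 nM preincubated with compounds 15 min at room temperature; reaction started with fluorescent substrate (50 nM final) and read kinetically at 0 and 10 min.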
Numbers without * were called inactive; [ ] = remark or other dose. Sampled rows, rich in hits. Any-hit rate of the full collection: about 2.9%. Unless noted, the call rests on the fitted dose curve; in most records, active means well fitted inhibition curve with a large enough effect; inconclusive means small, poorly fitted or top-dose-only effect, or another doubt; inactive means no such curve, though single readings can be large or run the other way.

`COc1ccc(/C=N/NC(N)=S)cc1` gave ALOX12 inh 25µM*, POLI inh 45%, POLK inh 2%, PI5P4K alpha inh 4, Pol beta inh 27% and Pol eta inh -2%.
Screening O=C(Nc1ccc2oc(-c3ccccc3F)nc2c1)c1ccc([N+](=O)[O-])o1 returned ALOX12 inh 11%, POLI inh inconclusive, POLK inh -6%[60.1 µM], PI5P4K alpha inh -5, Pol beta inh 11µM* and Pol eta inh 4%.
COC/C=C/C1=CC2=CC(=O)C(C)(OC(=O)c3cnc4ccccc4n3)C(=O)C2=CN1C(CO)CO (configuration not stated) was read as ALOX12 inh 7.1µM*, POLI inh inconclusive, POLK inh -9%, PI5P4K alpha inh 3, Pol beta inh -1% and Pol eta inh -5%.
Screening CCCc1cc(=O)oc2cc(OCC(=O)NCC(C)C)ccc12 returned ALOX12 inh 7%.
`COc1ccccc1-c1nnc(SCC(=O)N(CC(C)C)CC(C)C)n1N` gave ALOX12 inh 8%.
Screening CC1=C(C(=O)Nc2ccc(C)cc2C)C(c2ccc[nH]2)n2ncnc2N1 (configuration not stated) returned ALOX12 inh -26%, POLI inh inconclusive, POLK inh -10%[60.1 µM], Pol beta inh 11% and Pol eta inh -4%.
Screening O=C(CSc1nnc(NC(=O)C2CC(=O)N(c3ccccc3)C2)s1)NCc1ccco1 (configuration not stated) returned ALOX12 inh -11%, POLI inh 50µM*, POLK inh inconclusive, PI5P4K alpha inh inconclusive, Pol beta inh 89µM* and Pol eta inh inconclusive.
COc1cc(/C=C2\C(=N)N3N=C(S(C)(=O)=O)SC3=NC2=O)ccc1OC(=O)c1ccco1 was read as ALOX12 inh inconclusive, POLI inh 20µM*, POLK inh -41%, PI5P4K alpha inh inconclusive, Pol beta inh -13% and Pol eta inh 22µM*.
Cc1ccc(S(=O)(=O)C(C#N)c2nc3ccccc3nc2N2CCN(C)CC2)cc1 (configuration not stated) was read as ALOX12 inh inconclusive, POLI inh 17%, POLK inh -3%, PI5P4K alpha inh 10, Pol beta inh 0% and Pol eta inh -6%.
O=C1Nc2ccc(S(=O)(=O)NCc3ccco3)c3cccc1c23 was read as ALOX12 inh inconclusive, POLI inh 40µM*, POLK inh -43%, PI5P4K alpha inh inconclusive and Pol eta inh 20µM*.
`O=C(Cn1cnc2ccccc2c1=O)OCC(=O)c1ccccc1` gave ALOX12 inh -17%.
For Cc1ccc(-c2nc(C#N)c(NCCN(C)C)o2)cc1 the results were ALOX12 inh -3%.
Screening C#CCOCCOCCOCCNc1nc(N2CCN(C(=O)Cn3cc(CC(C)O)nn3)CC2)nc(N2CCN(C(=O)[C@H](C)n3cc(CCCN=C(N)N)nn3)CC2)n1 (some centres not stated) returned POLI inh inconclusive, POLK inh -7%, PI5P4K alpha inh -80*, Pol beta inh -1% and Pol eta inh -2%.
Screening S=c1nc(-c2ccccc2Br)[nH][nH]1 returned ALOX12 inh 25µM*, POLI inh -2%, POLK inh -13%, Pol beta inh 38% and Pol eta inh 0%.
Screening Cc1c([N+](=O)[O-])cc(S(=O)(=O)Nc2ccc(-c3ccc(N4CCCC4)nn3)cc2)cc1[N+](=O)[O-] returned ALOX12 inh -10%, POLI inh inconclusive, POLK inh -32%, PI5P4K alpha inh inconclusive and Pol eta inh 18µM*.
For O=C(O)c1cccc(NC2=C(Cl)C(=O)c3ccccc3C2=O)c1 the results were ALOX12 inh inconclusive, POLI inh inconclusive, POLK inh -88%, PI5P4K alpha inh -69*, Pol beta inh -8% and Pol eta inh 79µM*.
For O=c1[nH][nH]c(=S)n1C1CCCCC1 the results were POLI inh 18%, POLK inh 6%, PI5P4K alpha inh -69*, Pol beta inh 27% and Pol eta inh -17%.
For COC1=C(OC)C(=O)c2ccccc2C1=O the results were ALOX12 inh -6%, POLI inh 22µM*, POLK inh -5%[60.1 µM], Pol beta inh 28µM* and Pol eta inh inconclusive.
For Cc1ccc(SCC(=O)NC(C)(C#N)C2CC2)c(C)c1 (configuration not stated) the results were ALOX12 inh 35µM*.
COc1cc(/C=C2\S/C(=N/S(=O)(=O)c3ccccc3)NC2=O)c([N+](=O)[O-])cc1OC was read as ALOX12 inh -21%, POLI inh inconclusive, POLK inh -30%, PI5P4K alpha inh -55*, Pol beta inh 21% and Pol eta inh 22µM*.
`O=C(CCc1cccs1)NCC1CCCO1` (configuration not stated) gave ALOX12 inh -19%.
`CCCNCC1CCCCC1` gave ALOX12 inh 0%.
For COc1ccc(-c2n[nH]c(=S)n2C2CCCCC2)cc1 the results were ALOX12 inh 45µM*, POLI inh 7%, POLK inh 1%, PI5P4K alpha inh -4, Pol beta inh 11% and Pol eta inh -12%.
For Cc1cc(C)cc(Oc2cnn(-c3ccc(C(F)(F)F)cn3)c(=O)c2Cl)c1 the results were ALOX12 inh 1%.
COc1cc(C2C(C#N)=C(N)OC3=C2C(=O)CCC3)c([N+](=O)[O-])cc1OC (configuration not stated) was read as ALOX12 inh inconclusive, POLI inh 7.1µM*, POLK inh 89µM*, PI5P4K alpha inh -13, Pol beta inh 2% and Pol eta inh 20µM*.
For CCc1c(C)c2ccc(OC(C)C(=O)NC(Cc3c[nH]c4ccc(O)cc34)C(=O)O)c(C)c2oc1=O (configuration not stated) the results were ALOX12 inh -25%, POLI inh inconclusive, POLK inh -20%, PI5P4K alpha inh -4, Pol beta inh 36% and Pol eta inh 50µM*.
Screening CC/C=C(/C)C(=O)NC(C)c1cc(C)sc1C (configuration not stated) returned ALOX12 inh -33%.
For O=C(Nc1ccc2c(c1)nc1n2CCSC1)c1ccco1 the results were ALOX12 inh 0%, POLI inh 32µM*, POLK inh -36%, PI5P4K alpha inh inconclusive, Pol beta inh 11µM* and Pol eta inh inconclusive.
`Cc1ccc(OC2(C(=O)N3CCCC3c3nccs3)CCNCC2)cc1` (configuration not stated) gave ALOX12 inh 18µM*.
Screening Cc1ccc(-n2nc3ccc(N)cc3n2)cc1Cl returned ALOX12 inh 0%, POLI inh 78%, POLK inh -12%, PI5P4K alpha inh 1, Pol beta inh 50% and Pol eta inh 5%.
Screening CCS(=O)(=O)c1ccc(N=Nc2ccc(O)c3ncccc23)c(OC)c1 returned ALOX12 inh inconclusive, POLI inh 63%, POLK inh -13%, PI5P4K alpha inh -5, Pol beta inh -14% and Pol eta inh -23%.
